{"source": "PubChem BioAssay (Tox21)", "note": "Inconclusive results are not listed. Values without a mark were called inactive. Activity calls are given as the source filed them. The call rests on the fitted dose curve; in most records, active means well fitted cell-killing curve with a large enough effect in the repeat runs; inconclusive means weak or mixed curves, or effect the other way; inactive means flat fitted curve, though single readings scatter. Positions of bridges follow the written chain, without caps; N, C: chain ends. Non-standard residues stand in square brackets, D forms with d. Residues, ends and D or L forms follow the SMILES beside them. hArg = N=C(N)NCCCC[C@H](N)C(=O)O; Mpa = O=C(O)CCS"}
{"experiment": "qHTS assay to identify small molecule antagonists of the estrogen receptor alpha (ER-alpha) signaling pathway using the BG1 cell line in the presence of 0.1 nM 17-beta-estradiol - cell viability counter screen (AID 1259241); further: on the % scale 0 is the no-effect control and ±100 the full control effect; nearly all actives have a fitted effect of over 40% in size", "conditions": "VM7Luc4E2 (BG1) viability, CellTiter-Fluor protease, 22 h, 0.1 nM estradiol agonist added; series mostly up to 92.4 µM", "from_the_text": "National Center for Advancing Translational Sciences [NCATS]\nNIH Chemical Genomics Center [NCGC]\nU.S. Environmental Protection Agency [EPA]\nNational Institutes of Environmental Health Sciences [NIEHS]\nNational Toxicology Program [NTP]\nU.S. Food and Drug Administration [FDA]\nEstrogen receptor (ER), a member of the nuclear hormone receptor plays an important role in development, metabolic homeostasis and reproduction. Two subtypes of ER, ER-alpha and ER-beta, have similar expression patterns with some uniqueness in both types. Endocrine disrupting chemicals (EDCs) and their interactions with steroid hormone receptors like ER causes disruption of normal endocrine function. Therefore, it is important to understand the effect of environmental chemicals in ER signaling pathway. For identifying ER antagonists, VM7Luc4E2 cell line was used to screen against Tox21 compound libraries.\nVM7Luc4E2 cell line (provided by Denison MS, University of California) endogenously express full-length ER-alpha and is stably transfected with a plasmid containing four estrogen responsive elements (ERE) upstream of a luciferase reporter gene. The current screening for identification of ER-alpha inhibitors against Tox21 compound libraries used lower concentration (0.1 nM) of 17beta-Estradiol as a stimulator. The cytotoxicity of the Tox21 compound libraries against VM7Luc4E2 cell line was tested by measuring live-cell protease activity using CellTiter-Fluor assay in the same wells.\nTox21 Assay Protocol Summary:\nVM7Luc4E2 cells were cultured in phenol red free assay medium containing 10% charcoal stripped FBS for 5 days prior to the assay. The cells were dispensed at 4,000 cells/well in 4 uL of assay medium into white wall/solid-bottom 1536-well plates (Corning Life Sciences, Corning, NY) using a Multidrop Combi (ThermoFisher Scientific, Waltham, MA) dispenser. After the assay plates were incubated at 37C and 5% CO2 for 24 hr, 23 nL of compounds dissolved in DMSO, positive controls or DMSO only was transferred to the assay plates by a Pintool station (Kalypsys, San Diego, CA). The transfer of compounds was followed by the addition of 1 uL of 0.1 nM (final concentration) agonist (17beta-Estradiol)/assay medium using a Flying Reagent Dispenser (FRD, Aurora Discovery, San Diego, CA). The plates were incubated at 37C and 5% CO2 for 22 hr. For cytotoxicity assay, 1 uL of CellTiter-Fluor reagent (Promega Corporation, Madison, WI) was added to each well using the FRD and after 30 min incubation at 37C and 5% CO2, The fluorescence intensity was measured using ViewLux plate reader (PerkinElmer, Shelton, CT)."}
{"compound": "COc1c2occc2c(OC)c2c(=O)cc(C)oc12", "outcome": "inactive"}
{"compound": "O=C1CCCCO1", "outcome": "inactive"}
{"compound": "C[C@@H](O)C(=O)O", "outcome": "inactive"}
{"compound": "Cc1cc(-c2ccccc2)nnc1NCCN1CCOCC1", "outcome": "inactive"}
{"compound": "CCCCOC(=O)C(C)O", "note": "(stereo not given)", "outcome": "inactive"}
{"compound": "COc1nc(N)nc2nc[nH]c12", "outcome": "inactive"}
{"compound": "O=C(O)[C@H](O)c1ccccc1", "outcome": "inactive"}
{"compound": "CCOC(=O)CC1(C)OCC(C)O1", "note": "(stereo not given)", "outcome": "inactive"}
{"compound": "OC[C@H]1O[C@@H](O[C@@H]2[C@@H](CO)O[C@](O)(CO)[C@H]2O)[C@H](O)[C@@H](O)[C@H]1O", "outcome": "inactive"}
{"compound": "CCNC(=O)NCc1cccc(Cl)c1", "outcome": "inactive"}
{"compound": "COC(=O)c1cc(Cl)cc(Cl)c1", "outcome": "inactive"}
{"compound": "CCCSSCCC", "outcome": "inactive"}
{"compound": "[O-][n+]1cccc(/C(Cl)=N/OC[C@@H](O)CN2CCCCC2)c1", "outcome": "inactive"}
{"compound": "CC(C)COC(=O)c1ccccc1", "outcome": "inactive"}
{"compound": "CC(=O)O[C@@H]1CC2CCC1(C)C2(C)C", "note": "(stereo not given in full)", "outcome": "inactive"}
{"compound": "CCC(C(=O)OCCN1CCOC(c2ccccc2)C1C)c1ccccc1", "note": "(stereo not given)", "outcome": "inactive"}
{"compound": "CCCCC1CCC(O)CC1", "note": "(stereo not given)", "outcome": "inactive"}
{"compound": "COc1ccc2c(c1)c1c3n2CCN(C)C3=NCC1", "outcome": "inactive"}
{"compound": "COC(=O)CCCCC(=O)O", "outcome": "inactive"}
{"compound": "Nc1nnnn1-c1ccccc1", "outcome": "inactive"}
{"compound": "CCC(C)C(=O)OCCc1ccccc1", "note": "(stereo not given)", "outcome": "inactive"}
{"compound": "CC(=O)C(C)O", "note": "(stereo not given)", "outcome": "inactive"}
{"compound": "CC(Oc1cc(Cl)ccc1Cl)C(=O)O", "note": "(stereo not given)", "outcome": "inactive"}
{"compound": "CCCCCCCCCCCCCCCCCCOCCO", "activity change, negative = cytotoxicity": "4.04% [at 19 µM]"}
{"compound": "CCC(=O)CC", "outcome": "inactive"}
{"compound": "COC(C)(OC)OC", "outcome": "inactive"}
{"compound": "CN(C)CC/C=C1/c2ccccc2COc2ccc(CC(=O)O)cc21", "outcome": "inactive"}
{"compound": "CCC[C@@H]1C[C@@H](C(=O)N[C@@H]([C@H]2O[C@H](SC)[C@H](O)[C@@H](O)[C@H]2O)[C@@H](C)O)N(C)C1", "outcome": "inactive"}
{"compound": "CC1(C)CC(OC(=O)CCCCCCCCC(=O)OC2CC(C)(C)NC(C)(C)C2)CC(C)(C)N1", "activity change, negative = cytotoxicity": "-0.502% [at 19 µM]"}
{"compound": "CC(C)OC(=O)OCOP(=O)(CO[C@H](C)Cn1cnc2c(N)ncnc21)OCOC(=O)OC(C)C", "outcome": "inactive"}
{"compound": "CNCCS(=O)(=O)O", "outcome": "inactive"}
{"compound": "O=C=NCC1CCCC(CN=C=O)C1", "note": "(stereo not given)", "outcome": "inactive"}
{"compound": "OCC1CCC(CO)CC1", "note": "(stereo not given)", "outcome": "inactive"}
{"compound": "NC(=O)[C@@H]1CSSCCC(=O)N[C@@H](CCCCN=C(N)N)C(=O)NCC(=O)N[C@@H](CC(=O)O)C(=O)N[C@@H](Cc2c[nH]c3ccccc23)C(=O)N2CCC[C@H]2C(=O)N1", "note": "([Mpa][hArg]GDWPC-NH2; disulfide 1-7)", "outcome": "inactive"}
{"compound": "C[C@H]1[C@@H](c2ccccc2)NC(=O)N1C", "outcome": "inactive"}
{"compound": "CC12CCC(C1)C(C)(C)C2O", "note": "(stereo not given)", "outcome": "inactive"}
{"compound": "COC(=O)CCCCC(CCSS/C(CCO)=C(\\C)N(C=O)Cc1cnc(C)nc1N)SC(C)=O", "note": "(stereo not given)", "outcome": "inactive"}
{"compound": "CCCCOCC(C)O", "note": "(stereo not given)", "outcome": "inactive"}
{"compound": "CC(=O)OCC(=O)Nc1cc(C#N)cc(NC(=O)COC(C)=O)c1Cl", "outcome": "inactive"}
{"compound": "C/C=C(\\C)C(C)=O", "outcome": "inactive"}
